Measurements published in PubChem BioAssay.
Calls of active or inactive are those of the source.

Columns and labels:
[1] = A549 cell viability effects, profiling panel, calcein-AM fluorescence, 48 h, basal (AID 1162); details: higher = more signal
[2] = adipocyte viability effects, profiling panel, cell-based, 3T3-L1 adipocytes, calcein-AM fluorescence, 48 h, basal (AID 1163); details: 3T3-L1 adipocytes viability, higher = more signal
[3] = HepG2 cell viability effects, profiling panel, calcein-AM fluorescence, 48 h, basal (AID 1164); details: higher = more signal
[4] = MM1S cell viability effects, profiling panel, calcein-AM fluorescence, 48 h, basal (AID 1165); details: higher = more signal;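 also: viability of MM1S multiple myeloma cells under basal unstimulated conditions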
[5] = basal RPMI8226 viability, no added stimulus, profiling panel, cell-based, calcein-AM fluorescence, 48 h, PK04 Diversity Set (AID 1166); details: RPMI8226 myeloma viability, higher = more signal;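 also: cells grown under basal conditions without added stimulus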
[6] = basal HepG2 mitochondrial membrane potential changes, profiling panel, cell-based, JC-1 fluorescence, 24 h, 100 nL compound (AID 1167); details: higher = more signal
[7] = basal 3T3-L1 adipocyte mitochondrial potential changes, profiling panel, cell-based, JC-1 fluorescence, 3T3-L1 adipocytes, 24 h, 100 nL compound (AID 1168); details: JC-1 mitochondrial fluorescence, higher = more signal, called active from +8 up or from −8 down
[8] = basal RPMI8226 mitochondrial membrane potential changes, profiling panel, cell-based, JC-1 fluorescence, 24 h, 100 nL compound (AID 1169); details: RPMI8226 myeloma, JC-1 mitochondrial potential fluorescence, higher = more signal
[9] = basal MM1S mitochondrial membrane potential changes, profiling panel, cell-based, JC-1 fluorescence, 24 h, 100 nL compound (AID 1170); details: higher = more signal
[10] = A549 lung cancer cell viability effects, profiling panel, resazurin fluorescence, 24 h, PK04 Diversity Set (AID 1171); details: higher = more signal, called active from +8 up or from −8 down
Also: test concentration not given here.

| SMILES | z-score [1] | z-score [2] | z-score [3] | z-score [4] | z-score [5] | z-score [6] | z-score [7] | z-score [8] | z-score [9] | z-score [10] |
| --- | --- | --- | --- | --- | --- | --- | --- | --- | --- | --- |
| Cc1ccc(C2CC=C(C(=O)O)CN2S(=O)(=O)c2ccc(C)cc2)cc1 (stereo not given) | -0.789 | 0.171 | -1.04 | -1.07 | -1.65 | -0.0791 | -0.516 (inactive) | -0.187 | -0.296 | -0.716 (inactive) |
| CC=CC1=C(CO)[C@H](O)[C@H]2O[C@H]2[C@H]1O | -0.286 | 0.292 | -0.408 | 0.0314 | -0.054 | -0.722 | 0.382 (inactive) | 0.635 | 0.677 | -0.482 (inactive) |
| CC[C@@H](c1ccccc1)n1c(=O)n2n(c1=O)[C@H]1[C@H](O)[C@@H]3O[C@@H]3C(=NOCC=C(C)CCC=C(C)C)[C@H]1CC2 | -0.821 | 0.722 | -1.48 | -3.08 | -3.74 | -2.4 | 0.151 (inactive) | -0.829 | 0.198 | -0.0334 (inactive) |
| C[C@H](c1ccccc1)N1C(=O)[C@H]2[C@@H]3C(=CC[C@H]2C1=O)C(=O)[C@H]1O[C@H]1[C@H]3O | -1.86 | 0.265 | -4.46 | -3.11 | -3.94 | 1.02 | 1.02 (inactive) | -1.03 | -2.92 | -2.16 (inactive) |
| Cc1ccc(F)cc1S(=O)(=O)N[C@@H]1CCN(Cc2ccc(CC(C)C)cc2)C1 | -0.815 | -0.537 | -1.8 | -3.34 | -3.56 | -1.08 | -0.545 (inactive) | -1.14 | -2.19 | 0.0665 (inactive) |
| CC(=O)OC[C@H]1O[C@H](CC=NOC[C@@H](C)[C@H](OCc2ccccc2)C(C)C)C=C[C@@H]1OC(C)=O | -0.878 | -0.612 | -1.02 | -0.886 | 0.128 | -0.713 | -1.71 (inactive) | 1.17 | -0.482 | 0.286 (inactive) |
| CCc1cc2c(nc1CC)CCN(CCC(C)=NOC[C@@H](O)COCc1ccco1)C2 | 0.902 | 0.592 | 0.526 | -0.548 | -0.862 | 1.44 | -0.901 (inactive) | -0.824 | 0.581 | -0.527 (inactive) |
| C=CC[C@@H]1C=C[C@H](ON=C2c3cc(OC)ccc3O[C@H](c3cccc(OC)c3)[C@H]2O)[C@@H](CO)O1 | 0.27 | -0.855 | 0.925 | 0.334 | -0.0859 | -1.45 | 0.704 (inactive) | -0.148 | -1.12 | -1.25 (inactive) |
| CCOC(=O)[C@H](CC(C)C)NC(=O)CCC1CC(OC(=O)NCCc2ccc(F)cc2)CC2(CCCC(COC(=O)NCc3ccccc3)O2)O1 (stereo not given in full) | -0.138 | 0.0596 | -3.35 | -3.45 | -3.81 | -2.07 | 0.154 (inactive) | -0.165 | -1.45 | 0.29 (inactive) |
| NC(=O)NCC#Cc1ccc2c(c1)[C@]1(C(=O)N2)[C@H](c2ccc(O)cc2)N2[C@H](c3ccccc3)[C@H](c3ccccc3)OC(=O)[C@H]2[C@@H]1C(=O)N1CCCCCCC1 | 1.21 | 0.139 | 1.23 | 0.561 | 0.597 | -1.08 | 1.04 (inactive) | -0.578 | -0.413 | -0.118 (inactive) |
| CCOC(=O)NN=C1C[C@@H](O)[C@@H](O)[C@@H]2[C@@H]3C(=O)N(C4CCCCC4)C(=O)[C@@H]3CC[C@H]12 | -0.392 | 1.04 | 0.31 | -0.796 | -1.06 | -0.0619 | -1.05 (inactive) | -0.527 | 0.51 | -1.23 (inactive) |
| O=C1[C@H]2[C@H]3[C@H](O)[C@H](O)CC(=NO[C@@H]4O[C@H](CO)[C@@H](O)[C@H](O)[C@H]4O)[C@@H]3CC[C@H]2C(=O)N1Cc1ccc2c(c1)OCO2 | -0.575 | 1.13 | -0.874 | -0.778 | -1.06 | 0.221 | -1.34 (inactive) | -0.981 | 0.386 | 0.159 (inactive) |
| CCc1cc2c(nc1CC)CCN(CCC(C)=NO[C@@H](C)c1cc(-c3c(C)cc(C)cc3C)no1)C2 | 1.9 | 0.704 | 1.48 | -2.96 | -1.59 | 5.47 | 0.0344 (inactive) | 0.0876 | -0.769 | 0.323 (inactive) |
| CCOC(=O)C[C@H]1[C@H](OC(=O)c2ccc(C(=O)c3ccccc3)cc2)[C@@H](NC(=O)c2ccc(-c3ccccc3)cc2)c2cc(OCCCO)ccc2N1C(=O)c1ccc2ccccc2n1 | 1.03 | 1.44 | 1.35 | 0.598 | 1.08 | 1.92 | 1.98 (inactive) | 0.611 | -1.18 | 0.336 (inactive) |
